Target: AgAbp1
Test: SPOT peptide array binding signal intensity (averaged, normalized) (arbitrary units (background-subtracted, floor 0; scale differs between SH3 domains)); higher = stronger binding of the SH3 domain to the peptide
Summary of the method: (§1)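 The binding signal is the normalized, background-subtracted spot intensity averaged over replicates; its arbitrary units differ between domains. It was obtained by incubating 10 μg/ml GST-fused SH3 domains from four yeast species overnight at 4°C in TBS-based blocking buffer on cellulose membranes with synthetic 15-mer peptides, cysteines replaced by serines, then detecting with anti-GST antibody, HRP anti-mouse secondary and luminol.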

Binder	SPOT peptide array binding signal intensity
MFLISPPASPPPEFD	≤ 0

Target: AgBbc1
Test: as above
Summary of the method: as §1

Binder	SPOT peptide array binding signal intensity
MFLISPPASPPPEFD	≤ 0

Target: AgBem1-D1
Test: as above
Summary of the method: as §1

Binder	SPOT peptide array binding signal intensity
MFLISPPASPPPEFD	70

Target: AgBzz1-D1
Test: as above
Summary of the method: as §1

Binder	SPOT peptide array binding signal intensity
MFLISPPASPPPEFD	≤ 0

Target: AgBzz1-D2
Test: as above
Summary of the method: as §1

Binder	SPOT peptide array binding signal intensity
MFLISPPASPPPEFD	≤ 0

Target: AgCyk3
Test: as above
Summary of the method: as §1

Binder	SPOT peptide array binding signal intensity
MFLISPPASPPPEFD	1.5

Target: AgFus1
Test: as above
Summary of the method: as §1

Binder	SPOT peptide array binding signal intensity
MFLISPPASPPPEFD	4

Target: AgHof1
Test: as above
Summary of the method: as §1

Binder	SPOT peptide array binding signal intensity
MFLISPPASPPPEFD	4

Target: AgHse1
Test: as above
Summary of the method: as §1

Binder	SPOT peptide array binding signal intensity
MFLISPPASPPPEFD	≤ 0

Target: AgLsb1
Test: as above
Summary of the method: as §1

Binder	SPOT peptide array binding signal intensity
MFLISPPASPPPEFD	≤ 0

Target: AgLsb4
Test: as above
Summary of the method: as §1

Binder	SPOT peptide array binding signal intensity
MFLISPPASPPPEFD	≤ 0

Target: AgMyo5
Test: as above
Summary of the method: as §1

Binder	SPOT peptide array binding signal intensity
MFLISPPASPPPEFD	388

Target: AgNbp2
Test: as above
Summary of the method: as §1

Binder	SPOT peptide array binding signal intensity
MFLISPPASPPPEFD	2

Target: AgRvs167
Test: as above
Summary of the method: as §1

Binder	SPOT peptide array binding signal intensity
MFLISPPASPPPEFD	≤ 0

Target: AgSho1
Test: as above
Summary of the method: as §1

Binder	SPOT peptide array binding signal intensity
MFLISPPASPPPEFD	1.5

Target: AgSla1-D1-D2
Test: as above
Summary of the method: as §1

Binder	SPOT peptide array binding signal intensity
MFLISPPASPPPEFD	3

Target: AgSla1-D3
Test: as above
Summary of the method: as §1

Binder	SPOT peptide array binding signal intensity
MFLISPPASPPPEFD	1

Target: CaAbp1-D1
Test: as above
Summary of the method: as §1

Binder	SPOT peptide array binding signal intensity
MFLISPPASPPPEFD	≤ 0

Target: CaAbp1-D2
Test: as above
Summary of the method: as §1

Binder	SPOT peptide array binding signal intensity
MFLISPPASPPPEFD	≤ 0

Target: CaBbc1
Test: as above
Summary of the method: as §1

Binder	SPOT peptide array binding signal intensity
MFLISPPASPPPEFD	6

Target: CaBem1-D1
Test: as above
Summary of the method: as §1

Binder	SPOT peptide array binding signal intensity
MFLISPPASPPPEFD	≤ 0

Target: CaBzz1-D1
Test: as above
Summary of the method: as §1

Binder	SPOT peptide array binding signal intensity
MFLISPPASPPPEFD	≤ 0

Target: CaBzz1-D2
Test: as above
Summary of the method: as §1

Binder	SPOT peptide array binding signal intensity
MFLISPPASPPPEFD	≤ 0

Target: CaCyk3
Test: as above
Summary of the method: as §1

Binder	SPOT peptide array binding signal intensity
MFLISPPASPPPEFD	2

Target: CaFus1
Test: as above
Summary of the method: as §1

Binder	SPOT peptide array binding signal intensity
MFLISPPASPPPEFD	342

Target: CaHof1
Test: as above
Summary of the method: as §1

Binder	SPOT peptide array binding signal intensity
MFLISPPASPPPEFD	≤ 0

Target: CaHse1
Test: as above
Summary of the method: as §1

Binder	SPOT peptide array binding signal intensity
MFLISPPASPPPEFD	8

Target: CaLsb1
Test: as above
Summary of the method: as §1

Binder	SPOT peptide array binding signal intensity
MFLISPPASPPPEFD	≤ 0

Target: CaLsb4
Test: as above
Summary of the method: as §1

Binder	SPOT peptide array binding signal intensity
MFLISPPASPPPEFD	≤ 0

Target: CaMyo5
Test: as above
Summary of the method: as §1

Binder	SPOT peptide array binding signal intensity
MFLISPPASPPPEFD	180

Target: CaNbp2
Test: as above
Summary of the method: as §1

Binder	SPOT peptide array binding signal intensity
MFLISPPASPPPEFD	31

Target: CaRvs167
Test: as above
Summary of the method: as §1

Binder	SPOT peptide array binding signal intensity
MFLISPPASPPPEFD	5.83

Target: CaRvs167-3
Test: as above
Summary of the method: as §1

Binder	SPOT peptide array binding signal intensity
MFLISPPASPPPEFD	3.75

Target: CaSho1
Test: as above
Summary of the method: as §1

Binder	SPOT peptide array binding signal intensity
MFLISPPASPPPEFD	19

Target: CaSla1-D1-D2
Test: as above
Summary of the method: as §1

Binder	SPOT peptide array binding signal intensity
MFLISPPASPPPEFD	≤ 0

Target: CaSla1-D3
Test: as above
Summary of the method: as §1

Binder	SPOT peptide array binding signal intensity
MFLISPPASPPPEFD	11.2

Target: ScAbp1
Test: as above
Summary of the method: as §1

Binder	SPOT peptide array binding signal intensity
MFLISPPASPPPEFD	5.5

Target: ScBbc1
Test: as above
Summary of the method: as §1

Binder	SPOT peptide array binding signal intensity
MFLISPPASPPPEFD	≤ 0

Target: ScBem1-D1
Test: as above
Summary of the method: as §1

Binder	SPOT peptide array binding signal intensity
MFLISPPASPPPEFD	≤ 0

Target: ScBzz1-D1
Test: as above
Summary of the method: as §1

Binder	SPOT peptide array binding signal intensity
MFLISPPASPPPEFD	7

Target: ScBzz1-D2
Test: as above
Summary of the method: as §1

Binder	SPOT peptide array binding signal intensity
MFLISPPASPPPEFD	2

Target: ScCyk3
Test: as above
Summary of the method: as §1

Binder	SPOT peptide array binding signal intensity
MFLISPPASPPPEFD	2

Target: ScFus1
Test: as above
Summary of the method: as §1

Binder	SPOT peptide array binding signal intensity
MFLISPPASPPPEFD	7

Target: ScHof1
Test: as above
Summary of the method: as §1

Binder	SPOT peptide array binding signal intensity
MFLISPPASPPPEFD	≤ 0

Target: ScHse1
Test: as above
Summary of the method: as §1

Binder	SPOT peptide array binding signal intensity
MFLISPPASPPPEFD	≤ 0

Target: ScLsb1
Test: as above
Summary of the method: as §1

Binder	SPOT peptide array binding signal intensity
MFLISPPASPPPEFD	≤ 0

Target: ScLsb2
Test: as above
Summary of the method: as §1

Binder	SPOT peptide array binding signal intensity
MFLISPPASPPPEFD	≤ 0

Target: ScLsb3
Test: as above
Summary of the method: as §1

Binder	SPOT peptide array binding signal intensity
MFLISPPASPPPEFD	≤ 0

Target: ScLsb4
Test: as above
Summary of the method: as §1

Binder	SPOT peptide array binding signal intensity
MFLISPPASPPPEFD	≤ 0

Target: ScMyo3
Test: as above
Summary of the method: as §1

Binder	SPOT peptide array binding signal intensity
MFLISPPASPPPEFD	735

Target: ScMyo5
Test: as above
Summary of the method: as §1

Binder	SPOT peptide array binding signal intensity
MFLISPPASPPPEFD	650

Target: ScNbp2
Test: as above
Summary of the method: as §1

Binder	SPOT peptide array binding signal intensity
MFLISPPASPPPEFD	20

Target: ScPex13
Test: as above
Summary of the method: as §1

Binder	SPOT peptide array binding signal intensity
MFLISPPASPPPEFD	≤ 0

Target: ScRvs167
Test: as above
Summary of the method: as §1

Binder	SPOT peptide array binding signal intensity
MFLISPPASPPPEFD	≤ 0

Target: ScSho1
Test: as above
Summary of the method: as §1

Binder	SPOT peptide array binding signal intensity
MFLISPPASPPPEFD	≤ 0

Target: ScSla1-D1-D2
Test: as above
Summary of the method: as §1

Binder	SPOT peptide array binding signal intensity
MFLISPPASPPPEFD	≤ 0

Target: ScSla1-D3
Test: as above
Summary of the method: as §1

Binder	SPOT peptide array binding signal intensity
MFLISPPASPPPEFD	7.25

Target: SpAbp1-D1
Test: as above
Summary of the method: as §1

Binder	SPOT peptide array binding signal intensity
MFLISPPASPPPEFD	≤ 0

Target: SpBbc1
Test: as above
Summary of the method: as §1

Binder	SPOT peptide array binding signal intensity
MFLISPPASPPPEFD	0.5

Target: SpBzz1-D1
Test: as above
Summary of the method: as §1

Binder	SPOT peptide array binding signal intensity
MFLISPPASPPPEFD	33.5

Target: SpBzz1-D2
Test: as above
Summary of the method: as §1

Binder	SPOT peptide array binding signal intensity
MFLISPPASPPPEFD	≤ 0

Target: SpCyk3
Test: as above
Summary of the method: as §1

Binder	SPOT peptide array binding signal intensity
MFLISPPASPPPEFD	4

Target: SpHof1
Test: as above
Summary of the method: as §1

Binder	SPOT peptide array binding signal intensity
MFLISPPASPPPEFD	7.5

Target: SpHof1-2
Test: as above
Summary of the method: as §1

Binder	SPOT peptide array binding signal intensity
MFLISPPASPPPEFD	8.25

Target: SpHof1-3
Test: as above
Summary of the method: as §1

Binder	SPOT peptide array binding signal intensity
MFLISPPASPPPEFD	≤ 0

Target: SpHse1
Test: as above
Summary of the method: as §1

Binder	SPOT peptide array binding signal intensity
MFLISPPASPPPEFD	103

Target: SpLsb1
Test: as above
Summary of the method: as §1

Binder	SPOT peptide array binding signal intensity
MFLISPPASPPPEFD	≤ 0

Target: SpLsb4
Test: as above
Summary of the method: as §1

Binder	SPOT peptide array binding signal intensity
MFLISPPASPPPEFD	49

Target: SpMyo1
Test: as above
Summary of the method: as §1

Binder	SPOT peptide array binding signal intensity
MFLISPPASPPPEFD	1430

Target: SpNbp2
Test: as above
Summary of the method: as §1

Binder	SPOT peptide array binding signal intensity
MFLISPPASPPPEFD	9

Target: SpPex13
Test: as above
Summary of the method: as §1

Binder	SPOT peptide array binding signal intensity
MFLISPPASPPPEFD	2.5

Target: SpRvs167
Test: as above
Summary of the method: as §1

Binder	SPOT peptide array binding signal intensity
MFLISPPASPPPEFD	≤ 0

Target: SpSla1-D1-D2
Test: as above
Summary of the method: as §1

Binder	SPOT peptide array binding signal intensity
MFLISPPASPPPEFD	≤ 0

Target: SpSla1-D3
Test: as above
Summary of the method: as §1

Binder	SPOT peptide array binding signal intensity
MFLISPPASPPPEFD	≤ 0
